In PubChem BioAssay (NCI):
About 83,000 compounds went through this panel and 20% of them were active in at least one assay; those are over-represented in the sample as a whole.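 Results are percent growth after 48 hours of single-concentration exposure. 100 means growth as in untreated cells, lower positive values show inhibition; negative values down to -100 show cell death.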 Values without a mark were called inactive. Calls of active or inactive are those of the source. The calls were made as follows: active = growth percent below 10; inactive = the rest.

The molecules below were run on MDA-MB-435 melanoma (assay: NCI-60 one-dose screen, 48 h (100 = growth as untreated, 0 = no growth, -100 = all killed)). Conditions: 10 µM unless noted.

Compound | growth
O=[N+]([O-])c1cccc(/C=C/c2ccccn2)c1 | 98.4%
COc1ccc(-c2nc3ccccn3c2/C=C/C(=O)c2cc(OC)c(OC)c(OC)c2)cc1 | 38.6%
COc1ccc(/C(C)=C(\c2ccc(Cl)cc2)c2ccc(OCCN3CCCCC3)cc2)cc1F | 37%
CCOc1cccnc1/C=N/NC(N)=S | 58.2%
CCCCCCCC/C=C/CCCCCCCC1=NCC[N+]1(CCO)CCO | 65.1%
O=C(Nc1ccccc1)c1sc(-c2cccc(C(F)(F)F)c2)cc1O | 77.9%
CCN(CC)S(=O)(=O)c1ccc(O)c(NC(=O)c2[nH]c(C)c(C(C)=O)c2CCc2ccc(Cl)cc2)c1 | 43.4%
COc1ccc(-c2nnc(SCC(=O)NC3=NN=C(c4ccccc4)CS3)o2)cc1 | 97.1%
N=C(N)c1ccc(-c2ccc(-c3ccc(Cl)cn3)s2)cc1 | -52.6% (active)
C[C@@H]1C(=O)N(C[C@H](Cc2ccccc2)N(Cc2ccccc2)Cc2ccccc2)[C@]1(Cc1ccccc1)C(=O)OC(C)(C)C | 76.5%
COc1cccc(CCC2CCCN(c3cc(C)nc(N)n3)C2)c1 (stereo unspecified) | 0.575% (active)
Cc1[nH]c(-c2nc3ccccc3[nH]2)c(C)c1C(=O)N1CCOCC1 | 99.7%
CN(C)CCCCNc1ccc(NCCCCN(C)C)c2c1C(=O)c1c(O)ccc(O)c1C2=O | 92.7%
COc1cc(C(=O)Nc2cc(O)c(CC=C(C)C)c(O)c2)cc2c1O[C@]1(C)CC[C@@H](O)C(C)(C)[C@H]1C2 | 24.9%
CCN(CC)CCNc1ccc(C)c2sc3cc(C)ccc3c(=O)c12 | 37.3%
O=[N+]([O-])c1ccc(-c2cc3c(Nc4ccc(Cl)c(C(F)(F)F)c4)ncnc3s2)cc1 | 5.4% (active)
Nc1nc(Nc2ccc(Cl)cc2)nn1S(=O)(=O)c1ccc(-c2ccc(F)cc2)cc1 | 91%
Cn1ccc(Cc2cnc(N)s2)n1 | 101%

Compound | growth
CCCCN1CCN(c2ccc3nc(-c4ccc5nc(-c6cc(OC)c(OC)c(OC)c6)[nH]c5c4)[nH]c3c2)CC1 | 53.5%
CCCCNC(=O)c1cc(NCc2cc(O)ccc2O)ccc1O | 96.8%
C=CCN1C(=O)[C@]2(SC1=S)[C@H](c1cccc(Cl)c1)CN(C)[C@]21C(=O)NC2C=CC(Cl)=C[C@H]21 (stereo partly specified) | 55.1%
CC(C)(C)c1ccc(C(=O)Nc2sc3c(c2C(N)=O)CCC(=O)C3)cc1 | -45.2% (active)
CCOC(=O)c1cnn2c(-c3ccc(Cl)cc3)nc(NCc3ccccc3)nc12 | 56.2%
CN(C)CN1CCN(c2ccc3nc(-c4ccc5nc(-c6ccc(C(F)(F)F)cc6)[nH]c5c4)[nH]c3c2)CC1 | 40.9%
CCc1c(C(=O)N[C@@H]2c3cc(Cl)ccc3CC[C@@H]2O)[nH]c(C)c1C(C)=O | 97.4%
c1ccc(-c2oc3ccccc3c2-c2ccccc2)cc1 | 99.5%
O=C(c1ccccc1)c1ccc(Cl)c([N+](=O)[O-])c1 | 89.5%
N=C(N)c1ccc(-c2ccc(-c3ccc(Cl)c(Cl)c3)o2)nc1 | -52.1% (active)
CCOC(=O)c1ccc(NC(=O)CCCN(CC)CC)cc1 | 108%
C=C1C(=O)O[C@H]2[C@H]1CC/C(COC(=O)/C=C\C(=O)NCc1ccc(Cn3c(=O)sn(-c4ccc(C#N)cc4)c3=O)cc1)=C\CC[C@@]1(C)O[C@@H]21 | -79.6% (active)
C[C@@H]1CC[C@@H]2[C@@H]1[C@H](OC(=O)/C=C/c1ccccc1)[C@]1(CCCOCCOCCOCCOC(=O)CCCC[C@@H]3SC[C@@H]4NC(=O)N[C@@H]43)C[C@@H](OC(=O)CO)[C@@]2(C)O1 | 99.7%
CC(C)c1ccc(NC(=O)Cc2ccc(Nc3ncnc4cc(-c5cnn(CCN(C)C)c5)ccc34)cc2)cc1 | -85.4% [30 µM] (active)
CN(C)c1ccc(-c2cc(-c3ccc(Nc4nc(Nc5ccccc5)nc(Nc5ccc(Cl)cc5)n4)cc3)nc(N)n2)cc1 | 49.2%
O=C1Nc2ccccc2/C1=N/N=C/c1c[nH]c2ccccc12 | 73.8%
CC(=O)Nc1nccs1 | 106%
CCCCC1COc2cccc3c(SCC(=O)N(C)c4cccc(Cl)c4)cc[n+]1c23 (stereo unspecified) | 120%
